The whole screen tested about 1,800 compounds, of which about 410 (23%) were called active. No rule for the calls is given here. Only a sample is shown. Results with a measured potency or affinity are listed apart.
Assay: Vero cell cytotoxicity, cytotoxicity control for flavivirus capping enzyme inhibitors (AID 588742)
Details: Vero cells viability, cytotoxicity counter-screen; series mostly up to 40 µM

Row | SMILES | outcome
1 | Nc1cc2nsnc2cc1Br | inactive
2 | COc1cccc(/C=C2\Oc3cc(OCC(=O)N4Cc5ccccc5C[C@H]4C(=O)O)ccc3C2=O)c1 | inactive
3 | O=C(N/N=C/c1ccc(N2CCOCC2)o1)c1cccc([N+](=O)[O-])c1 | inactive
4 | O=C(O)c1ccc(-n2nc(C(F)(F)F)c3c2-c2ccoc2CC3)cc1 | inactive
5 | O=C(Nc1cc(C(=O)Nc2ccccc2C(=O)O)cc(C(=O)Nc2ccccc2C(=O)O)c1)c1ccccc1 | inactive
6 | O=C(Nc1ccccc1C(=O)O)c1cccc(C(=O)Nc2ccccc2C(=O)O)c1 | inactive
7 | O=C(NNc1cc(Br)c(O)c(Br)c1)c1ccccc1 | inactive
8 | O=C(O)c1ccccc1-c1ccccc1C(=O)Nc1ccc2c(c1)C(=O)c1ccccc1-2 | inactive
9 | O=C(O)CCN1C(=O)/C(=C\c2cccc(OCc3ccccc3)c2)SC1=S | inactive
10 | O=c1c(C(c2ccc(O)cc2)c2c(O)nc3n(c2=O)CCS3)c(O)nc2n1CCS2 | inactive
11 | O=C1CC(=Nc2ccc([N+](=O)[O-])cc2)NN1c1c(Cl)cc(Cl)cc1Cl | inactive
12 | CCOC(=O)Cc1cc(=O)c2c(=O)n(-c3ccccc3)[nH]c2[nH]1 | inactive
13 | CCC1(C)Cc2c(C#N)c(N)sc(=S)c2CO1 (stereo not given) | inactive
14 | CC(=O)/C(=N/Nc1ccccc1)Sc1nnc(CCc2ccccc2)n1-c1ccccc1 | inactive
15 | CCc1nnc(NS(=O)(=O)c2ccc(NC(=S)NC(=O)/C=C/c3ccc(F)cc3)cc2)s1 | inactive
16 | CCOC(=O)Nc1sc(NS(=O)(=O)c2ccccc2)nc1C | inactive
17 | CCc1nnc(NC(=O)CCC(=O)N2CCN(c3ccccn3)CC2)s1 | inactive
18 | CCc1nnc(NS(=O)(=O)c2ccc(NC(=S)NC(=O)/C=C/c3ccc(C(C)C)cc3)cc2)s1 | inactive
19 | CCC(=O)Nc1ccc2nc3c(=O)[nH]c(=S)[nH]c3nc2c1 | inactive
20 | C=CCOc1ccc(/C=C2\SC(=S)N(NS(=O)(=O)c3ccc(C)cc3)C2=O)cc1 | inactive
21 | O=C(CNc1cccc2ccccc12)N/N=C/c1ccc(C(=O)O)cc1 | inactive
22 | CCC1(c2ccccc2)NC(=S)N(c2cccc(C)c2C)N1 (stereo not given) | inactive
23 | O=C(O)/C=C/C(=O)c1ccc2c(c1)NC(=O)CO2 | inactive
24 | COc1cc(/C=C2/SC(=S)N(CC(=O)O)C2=O)ccc1OC(=O)c1cccs1 | inactive
25 | CC(C)C(=O)OC1CCS(=O)(=O)c2sccc21 (stereo not given) | inactive

Row | SMILES | outcome
26 | CCCc1nc(C)c2c(=O)[nH]c(-c3cc(S(=O)(=O)N4CCN(CC)CC4)ccc3OCC)nn12 | inactive
27 | COc1cccc(CNc2ccc(N3CCCCC3)cc2)c1OC | inactive
28 | CCOc1c(Br)cc(CNc2ccc(N3CCN(C(C)=O)CC3)cc2)cc1OC | inactive
29 | Cc1nn(-c2ccccc2)c(Cl)c1/C=C1\SC(=S)N(CCCCCC(=O)O)C1=O | inactive
30 | CCOc1cc(NS(=O)(=O)c2ccccc2)c(OCC)cc1NC(=O)c1ccco1 | inactive
31 | COC(=O)c1c(C)oc2c1cc(NS(=O)(=O)c1ccc(C(=O)O)cc1)c1ccccc12 | inactive
32 | CC(=O)Nc1ccc(NS(=O)(=O)c2ccccc2)c2ccccc12 | inactive
33 | CCOC(=O)c1c(C)oc2c1cc(NS(=O)(=O)c1ccc(C(=O)O)cc1)c1ccccc12 | inactive
34 | COc1ccccc1/C=C1/C(=O)ON=C1C | inactive
35 | Cc1ccc(N2C(=O)c3ccccc3C2C(=O)c2ccc(O)cc2O)cc1 (stereo not given) | inactive
36 | CC1=C(C#N)c2nc(N)c(C#N)c(C)c2/C1=C\c1ccc(OCC(=O)O)c(Cl)c1 | inactive
37 | NC(=S)c1cc2cc(Br)ccc2oc1=O | inactive
38 | CC(=O)C(=Cc1cc(C)n(-c2ccccc2)c1C)C(C)=O | inactive
39 | CCN(CCCNc1cc2c(c(N)c1S(=O)(=O)O)C(=O)c1ccccc1C2=O)c1ccccc1 | inactive
40 | CCC(=O)Nc1cc(C(=O)O)ccc1Sc1ccc(C)cc1 | inactive
41 | CCOC(=O)Cc1csc(NC(=O)NC2(C(F)(F)F)Oc3ccccc3O2)n1 | inactive
42 | O=C(O)CCCN1C(=O)/C(=C\c2ccco2)SC1=S | inactive
43 | O=C(O)CCCN1C(=O)/C(=C/C=C/c2ccco2)SC1=S | inactive
44 | O=S(=O)([O-])CCC[n+]1c(SCCCS(=O)(=O)O)sc2ccc(Cl)cc21 | inactive
45 | O=S(=O)(Nc1ccc(O)c2ccccc12)c1ccc(F)cc1 | inactive
46 | O=C(O)COc1ccccc1/C=N/Nc1ccc(S(=O)(=O)Nc2ccc(Cl)cc2)cc1[N+](=O)[O-] | inactive
47 | O=C(NNS(=O)(=O)c1ccc([N+](=O)[O-])cc1)c1ccc2ccccc2c1O | inactive
48 | CCc1ccc(S(=O)(=O)Nc2ccc(O)c3ccccc23)cc1 | inactive
49 | O=C(O)CSc1nc(-c2ccc(Cl)cc2)nc2c1oc1ccccc12 | inactive
50 | O=C(O)CSc1c(O)c2ccccc2[nH]c1=O | inactive

Row | SMILES | outcome
51 | N#C/C(=C\c1ccccc1)C(=O)NNS(=O)(=O)c1cccc([N+](=O)[O-])c1 | inactive
52 | O=C(O)c1ccccc1NS(=O)(=O)c1cccc(NS(=O)(=O)c2cc(Br)ccc2Br)c1 | inactive
53 | Cc1nnc(SCC2=C(C(=O)O)N3C(=O)C(NC(=O)c4cccc(F)c4F)C3SC2)s1 (stereo not given) | inactive
54 | CC1(OC(=O)CCc2ccccc2)C(=O)C=C2C=C(c3ccc(C#N)cc3)N(Cc3ccccc3)C=C2C1=O (stereo not given) | inactive
55 | O=C1NN(c2cccc(Br)c2)C(=O)/C1=C/c1ccc(-c2cc([N+](=O)[O-])ccc2O)o1 | inactive
56 | Cc1ccc([C@@H]2CC=C(C(=O)O)[C@H](c3ccc(Br)cc3)N2S(=O)(=O)c2ccccc2C)cc1 | inactive
57 | CCCc1cc(=O)oc2c(CN3CCCC3)c(O)c(Cl)cc12 | inactive
58 | Cc1ccc(CSc2nnc3c(n2)OC2(Nc4ccccc4-3)C(=O)Nc3ccc(F)cc32)cc1 (stereo not given) | inactive
59 | CCN(CCCNC(=O)CCc1nc(-c2ccc(OC)cc2)no1)c1cccc(C)c1 | inactive
60 | CCN(CC)c1ccc(C2C3CCCCC3(O)CCN2CC(=O)N2CCCCC2)cc1 (stereo not given) | inactive
61 | CCN(/N=C/c1ccc(N(C)C)cc1)c1nc2ccccc2[nH]1 | inactive
62 | COc1ccccc1NS(=O)(=O)c1ccc(N/N=C/c2ccccc2OCC(=O)O)c([N+](=O)[O-])c1 | inactive
63 | O=C1NN(c2cccc(Br)c2)C(=O)/C1=C\c1ccccc1 | inactive
64 | N#CC1C(=O)c2ccccc2C1c1ccccc1 (stereo not given) | inactive
65 | CCCCCCn1c(=O)c(-c2ccccc2)c(O)c2ccccc21 | inactive
66 | COc1ccc(S(=O)(=O)CC(=O)c2cc3cc(Br)ccc3oc2=O)cc1 | inactive
67 | CCOc1ccc(/C=C/c2[nH]c(=O)[nH]c(=O)c2[N+](=O)[O-])cc1 | inactive
68 | COc1ccc(OC)c(/C=C2\SC(=S)N(NS(=O)(=O)c3ccc(C)cc3)C2=O)c1 | inactive
69 | O=C(CC(Nc1ccccc1Cl)C(=O)O)c1ccccc1 (stereo not given) | inactive
70 | CCCOC(=O)c1c(NC(=O)C2C3C=CC(C3)C2C(=O)O)sc2c1CCC(C)C2 (stereo not given) | inactive
71 | N#CCC(=O)N/N=C/c1ccc(OCC(=O)Nc2ccc(F)cc2)cc1 | inactive
72 | COC(=O)C1=C(C(=O)OC)C(c2ccccc2O)c2sc(=O)[nH]c2S1 (stereo not given) | inactive
73 | O=c1[nH]c(/C=C\c2ccc(O)c(O)c2)nc(O)c1[N+](=O)[O-] | inactive
74 | Cc1c(N2C(=O)/C(=C3\C(=O)N(CC(=O)O)c4ccccc43)SC2=S)c(=O)n(-c2ccccc2)n1C | inactive
75 | Cc1c(N=C2C=C(Br)C(=O)C(Br)=C2)c(=O)n(-c2ccccc2)n1C | inactive

Row | SMILES | outcome
76 | COc1ccccc1/C=C1\SC(=S)N(NS(=O)(=O)c2ccccc2)C1=O | inactive
77 | COc1ccc(S(=O)(=O)Nc2cc3c4c(c2)C(C)C(=O)N4CCC3)cc1OC (stereo not given) | inactive
78 | CC(=O)N1CCN(c2ccc(NCc3cccc(C)c3)cc2)CC1 | inactive
79 | N#C/C(=C\c1ccc(C#N)cc1)C(=O)c1ccccc1 | inactive
80 | O=C1C(=NO)CCc2ccccc21 | inactive
81 | O=C1c2ccccc2C(=O)c2c1cccc2N(CCO)CCO | inactive
82 | CCn1c2ccccc2c2cc(NC(=O)c3ccc(Br)o3)ccc21 | inactive
83 | CCCCCCSc1nc(O)c(C2OC(=O)c3c2ccc(OC)c3OC)c(=O)n1-c1ccccc1 (stereo not given) | inactive
84 | c1cc2c(cc1NC1CCCCCC1)OCO2 | inactive
85 | O=C(O)c1[nH]c2ccccc2c1C(c1cc(Cl)cc([N+](=O)[O-])c1O)c1c(C(=O)O)[nH]c2ccccc12 | inactive
86 | O=C(O)c1cc(N/N=C/c2ccc(-c3ccccc3)cc2)ccc1Cl | inactive
87 | O=C(O)CCCN1C(=O)/C(=C\c2ccccc2OCc2ccccc2)SC1=S | inactive
88 | O=C(O)CN1C(=O)/C(=C\c2ccccc2OCc2ccccc2)SC1=S | inactive
89 | O=C(O)CN1C(=O)/C(=C\c2ccccc2OCc2ccc(Cl)cc2)SC1=S | inactive
90 | O=C(O)CN1C(=O)/C(=C\c2cc([N+](=O)[O-])ccc2OCc2ccccc2Cl)SC1=S | inactive
91 | CC1=C/C(=C(\c2cc(C)c(O)c(Br)c2)c2ccccc2S(=O)(=O)O)C=C(Br)C1=O | inactive
92 | Cc1ccc(S(=O)(=O)N2CCC(C(=O)OC(C)C(=O)NC3CCCCC3C)CC2)cc1C (stereo not given) | inactive
93 | CN(C)c1ccc2cc(S(=O)(=O)O)cc(O)c2c1 | inactive
94 | Cc1nc2ccccc2c2oc(C(=O)Nc3ccc4c(c3)OCCO4)cc12 | inactive
95 | Cc1cc([N+](=O)[O-])ccc1N1C(=O)c2ccc(C(=O)Nc3ccccc3C(=O)O)cc2C1=O | inactive
96 | O=[N+]([O-])c1ccc(S(=O)(=O)Nc2nc(-c3ccccc3)cs2)cc1 | inactive
97 | Nc1nn2c(-c3ccccc3)cc(=O)[nH]c2c1N=Nc1ccc(O)cc1 | inactive
98 | O=C(O)c1ccc(N=N/C(=N\Nc2ccc(C(=O)O)cc2)c2ccccc2)cc1 | inactive
99 | O=C(O)CN1C(=O)/C(=C2\C(=O)N(Cc3ccccc3Cl)c3ccccc32)SC1=S | inactive
100 | Cc1c(N)cc(N)cc1C(=O)O | inactive

— PubChem BioAssay AID588742 (Southern Research Specialized Biocontainment Screening …, 2011)
